Assay in all cases: DAPPL (digital affinity profiling via proximity ligation, sequencing); 10 mM Tris-HCl pH 7.5, 50 mM NaCl, 1 mM DTT, 4% glycerol, room temperature, 30 min; GST-TFs on glutathione beads, 16-mer random dsDNA library, 0.1% formaldehyde crosslink after washing; high values mean tight binding
Common to all, as to conditions: protein: recombinant; tags: N-terminal GST; dsDNA, one strand shown

The target in one assay is T1, FLI1 (Homo sapiens, UniProt Q01543 1-452).
T1 sequence: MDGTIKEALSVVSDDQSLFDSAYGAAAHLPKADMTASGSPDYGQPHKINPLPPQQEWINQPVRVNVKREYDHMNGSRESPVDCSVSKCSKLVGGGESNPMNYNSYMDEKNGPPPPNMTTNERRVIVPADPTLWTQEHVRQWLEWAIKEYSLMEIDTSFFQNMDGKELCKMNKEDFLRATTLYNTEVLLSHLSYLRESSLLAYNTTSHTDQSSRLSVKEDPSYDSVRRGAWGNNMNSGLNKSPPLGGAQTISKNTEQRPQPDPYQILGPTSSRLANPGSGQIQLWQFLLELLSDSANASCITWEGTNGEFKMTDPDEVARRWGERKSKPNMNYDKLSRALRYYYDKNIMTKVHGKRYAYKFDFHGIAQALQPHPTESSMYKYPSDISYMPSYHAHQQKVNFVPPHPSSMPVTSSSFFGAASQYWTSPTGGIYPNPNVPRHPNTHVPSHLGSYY
The procedure, abridged: (§1)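 After expression in yeast as GST fusions, human transcription factors were bound to glutathione beads, DNA-barcoded and mixed with a tag-only sample. The pools were incubated with 200 nmole of a 16-mer random double-stranded DNA library in Tris/NaCl/DTT/glycerol buffer (30 min, room temperature), washed and crosslinked with 0.1% formaldehyde. Proximity ligation with BsaI/T4 ligase ran for 1 h at 37 °C, before PCR amplification and sequencing on an Illumina NextSeq500. Binding signal is a hexamer's read frequency for a factor divided by its frequency for the tag-only sample.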

The next assay concerns the target T2, ELK1 (Homo sapiens, UniProt P19419 1-428).
T2 sequence: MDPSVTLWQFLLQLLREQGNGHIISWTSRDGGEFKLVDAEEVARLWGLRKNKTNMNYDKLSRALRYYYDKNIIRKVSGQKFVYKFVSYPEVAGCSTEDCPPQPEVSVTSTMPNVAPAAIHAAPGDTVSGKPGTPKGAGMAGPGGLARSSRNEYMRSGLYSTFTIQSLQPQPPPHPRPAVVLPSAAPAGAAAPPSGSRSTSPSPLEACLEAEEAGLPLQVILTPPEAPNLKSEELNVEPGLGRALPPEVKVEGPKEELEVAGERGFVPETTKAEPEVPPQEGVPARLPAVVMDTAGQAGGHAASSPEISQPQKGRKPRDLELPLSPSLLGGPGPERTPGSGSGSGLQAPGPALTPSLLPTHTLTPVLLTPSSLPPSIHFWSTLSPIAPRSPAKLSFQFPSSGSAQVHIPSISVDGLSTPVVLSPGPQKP
A digest of the protocol: as §1

The target of another assay is T3, GABPA (Homo sapiens, UniProt Q06546 1-454).
T3 sequence: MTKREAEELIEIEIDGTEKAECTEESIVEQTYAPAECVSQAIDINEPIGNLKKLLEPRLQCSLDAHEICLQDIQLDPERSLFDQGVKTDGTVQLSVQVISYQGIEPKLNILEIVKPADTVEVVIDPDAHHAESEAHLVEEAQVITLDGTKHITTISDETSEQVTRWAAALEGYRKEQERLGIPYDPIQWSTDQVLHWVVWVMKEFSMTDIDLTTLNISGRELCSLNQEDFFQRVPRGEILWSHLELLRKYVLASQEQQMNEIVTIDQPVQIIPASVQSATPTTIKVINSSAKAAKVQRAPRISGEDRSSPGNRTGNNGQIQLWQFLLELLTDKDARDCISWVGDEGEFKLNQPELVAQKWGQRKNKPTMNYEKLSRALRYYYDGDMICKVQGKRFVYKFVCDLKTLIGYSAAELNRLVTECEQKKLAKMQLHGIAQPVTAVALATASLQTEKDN
The procedure, abridged: as §1

The next assay has as its target ELF1 (Homo sapiens, UniProt P32519 1-619). The procedure, abridged: as §1
Another assay addresses T4, EHF (Homo sapiens, UniProt Q9NZC4 1-300).
T4 sequence: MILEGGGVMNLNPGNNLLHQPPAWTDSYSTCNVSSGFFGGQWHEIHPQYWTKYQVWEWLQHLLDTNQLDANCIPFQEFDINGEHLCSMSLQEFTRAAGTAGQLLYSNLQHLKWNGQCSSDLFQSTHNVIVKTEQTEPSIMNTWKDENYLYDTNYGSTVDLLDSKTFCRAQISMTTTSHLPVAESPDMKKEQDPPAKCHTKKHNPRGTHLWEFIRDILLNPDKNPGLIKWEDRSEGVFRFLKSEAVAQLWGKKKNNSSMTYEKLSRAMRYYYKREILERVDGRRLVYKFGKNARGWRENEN
A digest of the protocol:
as §1

The target of another assay is SPI1 (Homo sapiens, UniProt P17947 1-270). The procedure, abridged:
as §1

A further assay addresses SPIB (Homo sapiens, UniProt Q01892 1-262). The procedure, abridged:
as §1

For the next assay, the target named is T5, ELK3 (Homo sapiens, UniProt P41970 1-407).
T5 sequence: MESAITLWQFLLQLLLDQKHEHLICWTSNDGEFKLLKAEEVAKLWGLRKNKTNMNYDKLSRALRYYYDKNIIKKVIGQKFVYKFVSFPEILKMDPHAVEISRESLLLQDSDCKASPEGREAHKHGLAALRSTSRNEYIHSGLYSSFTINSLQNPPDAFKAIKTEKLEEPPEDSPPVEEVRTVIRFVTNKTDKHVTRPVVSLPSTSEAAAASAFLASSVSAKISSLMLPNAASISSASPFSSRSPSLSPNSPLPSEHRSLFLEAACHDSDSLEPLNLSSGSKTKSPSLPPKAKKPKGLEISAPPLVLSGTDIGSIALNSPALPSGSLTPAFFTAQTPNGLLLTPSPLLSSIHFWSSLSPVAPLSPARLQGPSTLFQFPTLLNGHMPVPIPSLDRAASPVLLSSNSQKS
The procedure, abridged:
as §1

The target in another assay is T6, FEV (Homo sapiens, UniProt Q99581 1-238).
T6 sequence: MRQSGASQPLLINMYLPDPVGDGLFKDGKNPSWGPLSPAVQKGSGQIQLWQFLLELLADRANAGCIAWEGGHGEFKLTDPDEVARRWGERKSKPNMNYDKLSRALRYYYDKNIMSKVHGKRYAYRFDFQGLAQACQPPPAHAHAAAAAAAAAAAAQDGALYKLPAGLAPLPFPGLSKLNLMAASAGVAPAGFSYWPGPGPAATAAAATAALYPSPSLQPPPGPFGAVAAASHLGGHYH
A digest of the protocol:
as §1

For a further assay, the target named is ETV5 (Homo sapiens, UniProt P41161 1-510). A digest of the protocol:
as §1

The next assay concerns the target T7, SPIC (Homo sapiens, UniProt Q8N5J4 1-248).
T7 sequence: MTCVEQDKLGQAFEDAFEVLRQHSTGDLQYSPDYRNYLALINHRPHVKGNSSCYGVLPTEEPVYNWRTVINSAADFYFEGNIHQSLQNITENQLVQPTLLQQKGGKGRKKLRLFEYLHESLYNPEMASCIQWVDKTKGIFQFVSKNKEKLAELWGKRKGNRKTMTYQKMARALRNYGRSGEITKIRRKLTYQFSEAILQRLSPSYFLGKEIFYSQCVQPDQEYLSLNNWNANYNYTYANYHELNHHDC
A digest of the protocol: as §1

For another assay, the target named is ELF4 (Homo sapiens, UniProt Q99607 1-663). The procedure, abridged:
as §1

The target of the next assay is ETV1 (Homo sapiens, UniProt P50549 1-477). The procedure, abridged: as §1
Chain of ETV1 (P50549 whole entry): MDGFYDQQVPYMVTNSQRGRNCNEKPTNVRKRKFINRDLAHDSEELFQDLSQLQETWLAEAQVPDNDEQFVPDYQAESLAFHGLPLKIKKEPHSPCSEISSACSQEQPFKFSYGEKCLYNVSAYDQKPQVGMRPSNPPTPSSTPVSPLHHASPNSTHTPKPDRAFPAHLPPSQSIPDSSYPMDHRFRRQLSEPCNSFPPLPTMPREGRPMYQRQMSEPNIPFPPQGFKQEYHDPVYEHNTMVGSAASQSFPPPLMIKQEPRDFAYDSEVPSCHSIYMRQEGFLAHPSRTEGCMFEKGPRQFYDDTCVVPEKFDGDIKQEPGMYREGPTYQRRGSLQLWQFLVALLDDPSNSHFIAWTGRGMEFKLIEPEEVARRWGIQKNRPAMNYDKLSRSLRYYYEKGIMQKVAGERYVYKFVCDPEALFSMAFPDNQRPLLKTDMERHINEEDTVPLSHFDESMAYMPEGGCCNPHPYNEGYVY
In another assay the target is T8, ERF (Homo sapiens, UniProt P50548 1-548).
T8 sequence: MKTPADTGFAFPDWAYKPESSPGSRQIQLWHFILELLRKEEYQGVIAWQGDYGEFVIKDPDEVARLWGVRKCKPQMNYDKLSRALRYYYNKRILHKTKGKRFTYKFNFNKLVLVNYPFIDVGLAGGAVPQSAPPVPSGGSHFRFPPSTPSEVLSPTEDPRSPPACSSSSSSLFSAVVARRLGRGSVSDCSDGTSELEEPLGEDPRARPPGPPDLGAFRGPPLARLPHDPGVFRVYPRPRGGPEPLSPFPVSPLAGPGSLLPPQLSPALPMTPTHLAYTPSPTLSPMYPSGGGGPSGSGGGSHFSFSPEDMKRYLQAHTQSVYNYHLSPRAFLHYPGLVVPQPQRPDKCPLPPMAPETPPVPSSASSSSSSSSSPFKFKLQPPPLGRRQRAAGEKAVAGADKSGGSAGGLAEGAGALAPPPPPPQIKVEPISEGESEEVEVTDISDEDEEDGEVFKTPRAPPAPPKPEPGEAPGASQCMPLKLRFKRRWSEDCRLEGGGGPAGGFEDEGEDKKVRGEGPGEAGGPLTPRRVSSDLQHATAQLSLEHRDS
A digest of the protocol: as §1

In the next assay the target is T9, ETV3L (Homo sapiens, UniProt Q6ZN32 1-361).
T9 sequence: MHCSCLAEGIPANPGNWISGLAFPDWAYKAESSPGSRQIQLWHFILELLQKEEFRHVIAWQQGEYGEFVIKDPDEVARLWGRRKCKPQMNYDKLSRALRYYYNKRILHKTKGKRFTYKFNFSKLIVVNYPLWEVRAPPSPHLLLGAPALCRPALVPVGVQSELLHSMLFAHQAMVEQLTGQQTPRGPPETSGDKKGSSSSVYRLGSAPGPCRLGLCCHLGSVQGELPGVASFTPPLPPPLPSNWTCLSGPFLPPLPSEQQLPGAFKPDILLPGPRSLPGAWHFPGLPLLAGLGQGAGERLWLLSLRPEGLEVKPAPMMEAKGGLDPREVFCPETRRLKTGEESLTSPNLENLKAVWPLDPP
The procedure, abridged: as §1

A further assay concerns the target T10, ETS2 (Homo sapiens, UniProt P15036 1-469).
T10 sequence: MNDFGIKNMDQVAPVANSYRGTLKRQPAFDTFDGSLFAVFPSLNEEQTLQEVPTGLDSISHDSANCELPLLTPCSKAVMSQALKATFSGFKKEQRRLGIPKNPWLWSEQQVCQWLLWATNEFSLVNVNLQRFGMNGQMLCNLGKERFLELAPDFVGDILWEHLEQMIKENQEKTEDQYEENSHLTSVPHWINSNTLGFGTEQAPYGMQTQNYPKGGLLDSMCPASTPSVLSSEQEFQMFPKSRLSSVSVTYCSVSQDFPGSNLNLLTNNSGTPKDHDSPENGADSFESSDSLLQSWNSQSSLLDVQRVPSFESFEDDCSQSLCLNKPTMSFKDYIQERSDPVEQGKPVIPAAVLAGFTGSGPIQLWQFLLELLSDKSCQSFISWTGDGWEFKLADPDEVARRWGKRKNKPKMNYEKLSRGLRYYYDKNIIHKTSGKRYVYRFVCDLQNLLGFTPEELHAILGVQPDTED
A digest of the protocol: as §1

For another assay, the target named is T11, ELF5 (Homo sapiens, UniProt Q9UKW6-2 1-255).
T11 sequence: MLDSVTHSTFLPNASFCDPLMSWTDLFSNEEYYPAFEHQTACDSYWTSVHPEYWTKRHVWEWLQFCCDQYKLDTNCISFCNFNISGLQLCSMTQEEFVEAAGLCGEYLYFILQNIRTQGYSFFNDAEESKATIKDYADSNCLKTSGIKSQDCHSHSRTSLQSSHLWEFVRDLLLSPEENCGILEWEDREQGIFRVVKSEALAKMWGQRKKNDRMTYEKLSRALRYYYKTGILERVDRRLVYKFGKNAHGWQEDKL
The procedure, abridged: as §1

Another assay has as its target T12, ETV3 (Homo sapiens, UniProt P41162-2 1-143).
T12 sequence: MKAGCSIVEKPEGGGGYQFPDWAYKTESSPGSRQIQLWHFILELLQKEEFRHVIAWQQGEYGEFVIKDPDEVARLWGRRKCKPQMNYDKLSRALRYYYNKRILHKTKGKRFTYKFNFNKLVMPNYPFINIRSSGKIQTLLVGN
A digest of the protocol: as §1

The target of the next assay is ETV6 (Homo sapiens, UniProt P41212 1-452). The procedure, abridged: as §1
Chain of ETV6 (P41212 whole entry): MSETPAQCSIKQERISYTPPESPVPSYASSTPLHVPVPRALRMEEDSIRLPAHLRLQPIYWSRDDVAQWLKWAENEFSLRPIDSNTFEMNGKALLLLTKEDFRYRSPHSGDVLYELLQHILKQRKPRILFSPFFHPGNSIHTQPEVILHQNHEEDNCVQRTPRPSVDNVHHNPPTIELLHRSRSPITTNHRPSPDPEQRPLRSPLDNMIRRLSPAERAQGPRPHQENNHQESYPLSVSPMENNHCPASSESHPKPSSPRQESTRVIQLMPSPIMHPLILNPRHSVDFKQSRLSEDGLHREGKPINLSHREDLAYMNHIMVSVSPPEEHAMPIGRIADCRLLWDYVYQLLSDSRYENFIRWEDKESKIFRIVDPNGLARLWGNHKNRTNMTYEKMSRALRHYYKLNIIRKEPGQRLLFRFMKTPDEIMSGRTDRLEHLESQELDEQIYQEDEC

Chain of ELF1 (P32519 whole entry): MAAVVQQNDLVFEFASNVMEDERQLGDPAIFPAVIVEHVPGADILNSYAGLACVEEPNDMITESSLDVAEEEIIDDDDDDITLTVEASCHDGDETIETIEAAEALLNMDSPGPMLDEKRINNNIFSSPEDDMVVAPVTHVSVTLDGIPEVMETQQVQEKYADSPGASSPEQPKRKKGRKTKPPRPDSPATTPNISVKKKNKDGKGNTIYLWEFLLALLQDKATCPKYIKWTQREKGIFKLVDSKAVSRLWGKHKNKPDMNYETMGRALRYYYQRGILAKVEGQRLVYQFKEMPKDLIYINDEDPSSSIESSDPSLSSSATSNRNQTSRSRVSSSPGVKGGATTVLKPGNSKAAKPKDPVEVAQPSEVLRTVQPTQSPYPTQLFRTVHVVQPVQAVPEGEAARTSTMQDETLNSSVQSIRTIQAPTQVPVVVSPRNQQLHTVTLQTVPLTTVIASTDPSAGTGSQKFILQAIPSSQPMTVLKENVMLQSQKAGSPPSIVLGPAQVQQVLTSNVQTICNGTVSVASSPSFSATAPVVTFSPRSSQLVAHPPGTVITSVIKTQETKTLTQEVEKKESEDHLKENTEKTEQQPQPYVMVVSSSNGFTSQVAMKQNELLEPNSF
Chain of SPIB (Q01892 whole entry): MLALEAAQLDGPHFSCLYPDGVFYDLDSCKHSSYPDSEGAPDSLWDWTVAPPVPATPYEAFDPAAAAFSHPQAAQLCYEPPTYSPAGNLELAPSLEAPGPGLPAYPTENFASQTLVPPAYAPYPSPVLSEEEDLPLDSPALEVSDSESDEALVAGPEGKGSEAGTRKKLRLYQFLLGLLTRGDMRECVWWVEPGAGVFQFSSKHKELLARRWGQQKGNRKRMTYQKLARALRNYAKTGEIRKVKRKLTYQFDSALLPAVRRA
Chain of ELF4 (Q99607 whole entry): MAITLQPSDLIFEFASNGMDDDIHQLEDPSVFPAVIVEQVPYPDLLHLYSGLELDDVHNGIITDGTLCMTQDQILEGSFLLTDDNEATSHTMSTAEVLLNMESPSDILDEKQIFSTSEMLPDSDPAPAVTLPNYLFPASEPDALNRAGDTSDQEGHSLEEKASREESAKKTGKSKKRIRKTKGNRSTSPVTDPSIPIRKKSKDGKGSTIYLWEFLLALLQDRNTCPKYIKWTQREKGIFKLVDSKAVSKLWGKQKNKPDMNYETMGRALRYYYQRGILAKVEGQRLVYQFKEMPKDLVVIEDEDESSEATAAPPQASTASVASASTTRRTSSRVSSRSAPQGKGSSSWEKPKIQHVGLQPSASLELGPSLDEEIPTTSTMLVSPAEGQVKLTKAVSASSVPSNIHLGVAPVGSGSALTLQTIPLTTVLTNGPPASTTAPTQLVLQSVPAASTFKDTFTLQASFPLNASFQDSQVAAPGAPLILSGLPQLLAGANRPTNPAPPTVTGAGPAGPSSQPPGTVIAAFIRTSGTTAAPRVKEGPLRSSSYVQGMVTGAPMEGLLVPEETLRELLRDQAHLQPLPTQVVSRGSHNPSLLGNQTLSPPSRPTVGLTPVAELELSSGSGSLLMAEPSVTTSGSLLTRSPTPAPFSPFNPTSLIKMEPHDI
Chain of ETV5 (P41161 whole entry): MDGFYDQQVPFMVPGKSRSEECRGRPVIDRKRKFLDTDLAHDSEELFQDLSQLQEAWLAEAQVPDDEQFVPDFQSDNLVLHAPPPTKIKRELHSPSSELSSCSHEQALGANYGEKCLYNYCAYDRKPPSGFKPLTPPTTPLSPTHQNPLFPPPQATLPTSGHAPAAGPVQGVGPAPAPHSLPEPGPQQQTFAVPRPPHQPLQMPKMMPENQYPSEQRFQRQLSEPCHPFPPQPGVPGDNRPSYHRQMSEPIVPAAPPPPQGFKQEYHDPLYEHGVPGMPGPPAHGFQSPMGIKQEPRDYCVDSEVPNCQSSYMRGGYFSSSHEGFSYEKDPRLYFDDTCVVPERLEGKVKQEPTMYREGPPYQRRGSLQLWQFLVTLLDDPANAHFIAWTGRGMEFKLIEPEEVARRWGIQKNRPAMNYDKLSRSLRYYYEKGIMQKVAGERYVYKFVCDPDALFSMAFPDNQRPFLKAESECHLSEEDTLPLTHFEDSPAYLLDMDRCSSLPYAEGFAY

Take TGCTGC: the binding signal in the assay with FLI1 was 1.15 fold enrichment (6-mer frequency, TF over GST control); with ELK1 it was 1.15 fold enrichment (6-mer frequency, TF over GST control); in the assay with GABPA, 1.16 fold enrichment (6-mer frequency, TF over GST control); with ELF1 it was 1.21 fold enrichment (6-mer frequency, TF over GST control); in the assay with EHF, 1.3 fold enrichment (6-mer frequency, TF over GST control); with SPI1, 1.11 fold enrichment (6-mer frequency, TF over GST control). For the same sequence, the binding signal in the assay with SPIB was 1.07 fold enrichment (6-mer frequency, TF over GST control); with ELK3, 1.08 fold enrichment (6-mer frequency, TF over GST control); with FEV, 1.15 fold enrichment (6-mer frequency, TF over GST control); in the assay with ETV5 it was 1.17 fold enrichment (6-mer frequency, TF over GST control); with SPIC, 1.3 fold enrichment (6-mer frequency, TF over GST control); in the assay with ELF4, 1.16 fold enrichment (6-mer frequency, TF over GST control). The binding signal was 1.13 fold enrichment (6-mer frequency, TF over GST control) with ETV1; 1.07 fold enrichment (6-mer frequency, TF over GST control) with ERF; 1.34 fold enrichment (6-mer frequency, TF over GST control) in the assay with ETV3L; 1.15 fold enrichment (6-mer frequency, TF over GST control) with ETS2; 1.16 fold enrichment (6-mer frequency, TF over GST control) in the assay with ELF5; 1.23 fold enrichment (6-mer frequency, TF over GST control) in the assay with ETV3. The binding signal with ETV6 was 1.1 fold enrichment (6-mer frequency, TF over GST control).

These data come from PMC7862700, “An all-to-all approach to the identification of sequence-specific readers for epigenetic DNA modifications on cytosine”.
